We go through 24 compounds from PubChem BioAssay (NCI).

SMILES strings stand for the structures. The panel holds about 83,000 compounds, 20% with a hit somewhere; the sample as a whole holds those more often.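 Treatment: one concentration, 48 hours, 96-well format. Scoring: percent growth, with anything below 10 considered active.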 A number with no mark means an inactive call. Active and inactive are the calls of the source.

The test concerns MDA-MB-468 breast. The test can be described thus: NCI-60 one-dose screen, 48 h (100 = growth as untreated, 0 = no growth, -100 = all killed). The note with it: 10 µM unless noted.
On to `C#C[C@@]1(O)[C@@H](CO)O[C@@H](n2cc(C(F)(F)F)c3c(N)ncnc32)[C@@H]1O`, for which the growth is -56.3% (active).

Consider `COc1cc2nc(Cl)nc(Nc3cccc(C4=Nc5c(N)nc(N)nc5NC(c5ccc(Cl)cc5)C4)c3)c2cc1OC` (centres undefined), for which the growth is 27.5%.

As to `O=S(=O)(Oc1ccc(-c2cn3ccsc3n2)cc1)c1cccc(C(F)(F)F)c1`, the growth was 92.9%.

For `CC(C)[C@@H]1CC[C@]2(C(=O)NCCCCN=C(N)N)CC[C@]3(C)[C@H](CC[C@@H]4[C@@]5(C)CCC(=O)C(C)(C)[C@@H]5CC[C@]43C)[C@@H]12`, the growth is 10.6%.

For `Cc1cc(O)c(C2=NN(c3ccc(S(N)(=O)=O)cc3)C(/C=C/c3ccccc3)C2)cc1Cl` (centres undefined), the growth is 43.3%. As for `c1cc(-c2nnc(SSc3ncnc4nc[nH]c34)o2)ccn1`, the figure is -9.07% (active); as for `CCSC1=NC2C(N(CC)C(=O)N2CC)N1/N=C/C=C/c1ccccc1[N+](=O)[O-]` (centres undefined), -0.585% (active); as for `CCN(CC)CC(=O)Nc1c(C)ccc(N)c1C`, 95.8%. As for `COc1c(O)c2c3c(c1OC)-c1ccccc1CC3N(S(=O)(=O)c1ccc(C)cc1)CC2` (centres undefined), the figure is 37.1%. As for `CC/C(=C(\c1ccc(Cl)cc1)c1ccc(OCCN2CCCCC2)cc1)c1ccc(O)cc1`, the figure is 22.4%; as for `CC/C(=C(/CC)c1ccc(O)cc1)c1ccc(O)cc1`, 35.2%; as for `CC(C)(C)n1cc(-c2ccnc(NCCCNS(=O)(=O)c3ccccc3)c2)c(-c2ccccc2)n1`, 25.1%. For `CCN(CC)c1ccc2[nH]c3c(C(N)=O)cc(=O)c(=O)c=3oc2c1`, the growth was -38.4% (active).

Take `CC(C)(C)OC(=O)N1CC(Cn2cc(C(F)(F)F)c3c(Cl)ncnc32)C1`: the growth was -46.8% (active). In the case of `COc1ccc(-c2nnc(COc3ccc(C(=O)/C=C/c4ccco4)cc3)o2)cc1` it was 20.4%. In the case of `CC12O[C@H](C[C@@H](OC(=O)c3ccccc3)[C@H]1O)n1c3ccccc3c3c4c(c5c6ccccc6n2c5c31)C(=O)NC4=O` it was 81.1%. As for `CCCCSc1ncnc2c1ncn2C1CCCCO1` (centres undefined), the figure is 122%. `COc1ccc(NC(=O)/C(=C/N2C(=O)/C(=C/c3ccc(OC)c(OC)c3)NC2=S)C(C)=O)cc1`: the growth was 40.1%. On to `O=C(NC(Cc1cn(Cc2ccccc2)cn1)C(=O)O)OCC1c2ccccc2-c2ccccc21` (centres undefined), for which the growth is 107%.

Consider `CCCCC1COc2cccc3c2N1C=C/C3=C\C(=O)n1ccc2ccccc21` (centres undefined), for which the growth is 12.3%.

Turning to `COC(=O)C1Cc2ccccc2CN1C(=O)c1ccc2c(c1)Cc1ccccc1-2` (centres undefined), the growth was 14.5% [50 µM].

As to `Clc1ccc2oc3c(NCCCn4ccnc4)c4ccccc4nc3c2c1`, the growth was 51.6%. In the case of `COc1ccc(CCN2COc3c([C@@H](C)CCC=C(C)C)ccc(C)c3C2)cc1OC` it was 26.8%; in that of `COc1ccc(Cc2cnc(NC(=O)c3sc4ccccc4c3Cl)s2)cc1`, 23.5%.
